Rows were chosen to be rich in hits. Some 3.1% of all compounds tested hit in one or more screens of this group.
VDR inh – blocks the human vitamin D receptor; P11473; VDR-SRC2-3 peptide fluorescence polarization, 2 h; Potency, µM, without a hit: max response, negative = inhibition, actives largely listed as inhibitors; hit rate 0.93% among 400,000; note: potency is the fitted concentration of half-maximal effect; % is set by controls: 0 for no effect and ±100 for the full control effect
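The screen uses fluorescence polarization to detect compounds that interfere with recruitment of the SRC2-3 coactivator peptide to VDR; plates are read after 2 h at room temperature.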
PTAP TSG101 blk – blocks PTAP/TSG101 interaction to inhibit HIV-1 budding. Q99816. Fluorescence polarization, FITC-PTAP peptide / Tsg101 binding. Potency, µM (top dose mostly 115 µM), inactives show top-dose activity change, negative = inhibition, actives largely listed as inhibitors. 340,000 tested, under 10 active. AID 493005; active = well fitted inhibition curve with a large enough effect in the main read-out, with a control signal flat, not every such curve was filed as active; inconclusive = small, poorly fitted or top-dose-only effect, or effect the other way, or a change in a side signal; inactive = no such curve, though single readings can be large or run the other way; note: potency is the fitted concentration of half-maximal effect; % of control where 0% means no effect
Target sequence (Q99816 whole entry, looked up): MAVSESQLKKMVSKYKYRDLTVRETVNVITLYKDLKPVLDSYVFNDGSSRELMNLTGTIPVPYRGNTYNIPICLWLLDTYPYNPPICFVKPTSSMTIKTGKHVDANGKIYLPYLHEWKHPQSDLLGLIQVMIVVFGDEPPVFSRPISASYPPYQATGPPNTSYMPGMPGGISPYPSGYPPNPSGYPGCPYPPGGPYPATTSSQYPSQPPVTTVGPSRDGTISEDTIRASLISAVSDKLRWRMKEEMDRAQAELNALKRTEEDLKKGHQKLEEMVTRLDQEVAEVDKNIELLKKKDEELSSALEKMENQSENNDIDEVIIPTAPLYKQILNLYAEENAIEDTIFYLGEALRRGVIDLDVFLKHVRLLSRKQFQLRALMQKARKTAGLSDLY
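Steps: Tsg101 binding domain dispensed (10 uM final), compounds pinned in DMSO, FITC-labeled PTAP-motif peptide added (50 nM final); after 20 min binding at room temperature, polarization measured.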
TSHR antagonist – blocks TSH signaling through the human TSH receptor | P16473 | TSHR-expressing cells, TSH-stimulated cAMP HTRF, 2 h; hits give low values | activity change, negative = inhibition, % at 11.5 µM | hit rate 0.2% among 330,000;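 active = activity change below a set negative limit, meaning inhibition stronger than a set level, cut at about -70% in these data; inconclusive = activity change between two set negative limits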; note: % is set by controls: 0 for no effect and ±100 for the full control effect
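TSHR-expressing cells were treated with compounds, then stimulated with TSH at EC80 (4nM final) for 2 hours at 37 deg C. Cellular cAMP was measured by HTRF competition between lysate cAMP and cAMP-d2 for a cryptate-labelled anti-cAMP antibody.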
PLK1 PBD inh – inhibitors of human PLK1 polo-box domain binding | P53350 | Potency, µM, inactives show max response, negative = inhibition, most hits filed as inhibitors | hit rate 2.8% among 360,000 | Plk1 PBD binding of FITC phosphopeptide, fluorescence polarization; note: potency is the fitted concentration of half-maximal effect; series mostly up to about 57 µM; % is set by controls: 0 for no effect and ±100 for the full control effect; nearly all actives have a fitted effect of over 65% in size
uPA generation – cell surface uPA generation inhibition | Potency, µM (top dose mostly 38.3 µM), inactives show top-dose activity change, negative = inhibition, most hits filed as inhibitors | AID 540303 | cell surface uPA generation assay, qHTS | hit rate 0.31% among 330,000; active = well fitted inhibition curve with a large enough effect; inconclusive = small, poorly fitted or top-dose-only effect; inactive = no such curve, though single readings can be large or run the other way; tested in mouse RAW 264.7 cells; note: potency is the fitted concentration of half-maximal effect; % is set by controls: 0 for no effect and ±100 for the full control effect; nearly all actives have a fitted effect of over 55% in size
Active calls of the source: *; ? = inconclusive; nt = not tested or not shown. Unless noted, calls come from the whole dose curve; as a rule, active = well fitted curve in the direction sought with a large enough effect; inconclusive = small, poorly fitted or top-dose-only effect, or another doubt; inactive = no such curve, though single readings can be large; an effect the other way counts as inactive or inconclusive.

SMILES | VDR inh | PTAP TSG101 blk | TSHR antagonist | PLK1 PBD inh | uPA generation
COc1ccc(-n2cc(-c3ccc(Cl)cc3)[nH]c2=S)cc1 | -14.5% | 0.8% | -0.5 | -2.7% | -1.0%
O=C(N/N=C/c1ccc(N2CCOCC2)o1)c1ccccc1[N+](=O)[O-] | ? | 4.9% | 1.4 | 1.3% | 3.0%
Cc1ccc(NC(=S)N(CCN(C)C)Cc2cccs2)c(C)c1 | ? | -0.9% | -6.6 | 8.44µM* | -0.9%
CCS(=O)(=O)c1ncc(Cl)c(C(=O)NCc2ccccc2)n1 | -6.6% | nt | nt | nt | nt
O=C(NCCO)c1ccc2nc(-c3ccco3)c(-c3ccco3)nc2c1 | 35.5µM* | -10.1% | 3.6 | 16.8µM* | 0.9%
O=C(Nc1ccc(OCc2ccccc2)cc1)c1cccnc1 | -4.6% | -4.3% | -5.4 | -0.6% | -5.5%
Nc1ncc(Br)cc1S(=O)(=O)NCCC(=O)NCc1ccc(F)cc1 | -14.5% | -6.7% | 3.1 | -13.8% | -1.1%
O=C(Nc1ccc(F)c(Cl)c1)C1CCN(S(=O)(=O)c2ccc3c(c2)CCCN3C(=O)C2CCC2)CC1 | 1.8% | nt | nt | nt | nt
Cc1cc(Br)ccc1OCCCCNC(C)(C)C | ? | -3.6% | 13.2 | 26.7µM* | 1.9%
Clc1ccc(OCCCCSc2ncccn2)cc1 | -13.5% | -6.5% | -9.1 | 29.9µM* | 5.0%
CC(C)c1ccc(C(=O)OCC(=O)NC2CCCC2)cc1 | 1.6% | -13.1% | -10.0 | -4.7% | -4.9%
COc1cccc(C(c2nnnn2CCc2ccccc2)N2CCN(c3ccccc3)CC2)c1OC (centres undefined) | -11.7% | -3.7% | 35.3 | 29.9µM* | 7.7%
CC1CC(=O)c2cc(-c3ccccc3)oc2C1 (centres undefined) | nt | nt | nt | 4.2% | nt
Cc1ccc(-c2nc(S(=O)(=O)c3ccc(F)cc3)c(SCC(=O)NCC3CCCO3)o2)cc1 (centres undefined) | -20.4% | -0.9% | 8.9 | 18.9µM* | 0.7%
Cn1sc(NC(=O)c2ccccc2Cl)nc1=O | ? | -3.3% | -9.5 | 29.9µM* | -3.5%
Cc1cc(=O)oc2ccc(OCc3ccccc3)cc12 | 7.4% | -8.6% | -118.1* | -6.0% | -3.4%
C[C@H](NC(=O)[C@@H]1Cc2ccccc2CN1)C(=O)NCC1CCCO1 (some centres undefined) | -18.7% | -3.9% | -7.4 | 29.9µM* | 7.4%
Cc1ccc([C@@H]2CC=C(C(=O)O)[C@H](c3ccc(C(C)(C)C)cc3)N2S(=O)(=O)c2ccc(C)cc2)cc1 | -5.6% | -10.3% | -20.0 | 26.7µM* | -17.4%
O=C1/C(=C/c2ccncc2)SC(=S)N1Nc1ccccc1 | 50.1µM* | -6.0% | 19.6 | 5.32µM* | -1.0%
O=C(COCc1cc(-c2cccs2)on1)NCc1ccc(Cl)cc1 | -6.9% | nt | nt | nt | nt
O=C1c2ccccc2C(=O)N1CN(C(=O)c1ccccc1)c1ccc(O)cc1 | 9.5% | -4.1% | 2.2 | 21.2µM* | 11.5%
O=C(O)CCN1C(=O)C(=C2CCCCCC2)SC1=S | -25.4% | -6.6% | -25.6 | ? | -6.5%
O=C(O)c1ccc(S(=O)(=O)Nc2ccc(O)c(Sc3nc4ccccc4s3)c2)cc1 | -7.8% | -2.1% | 11.1 | 26.7µM* | 5.0%
Cc1ccc(NC(=O)c2ccc3c(c2)CCN3S(C)(=O)=O)cc1C | ? | -0.2% | 12.1 | 2.99µM* | -11.7%
O=C(CN(C1CCCCC1)S(=O)(=O)c1ccccc1)NCC1CCCO1 (centres undefined) | -3.4% | -0.2% | 0.5 | -0.8% | 1.8%
SMILES | VDR inh | PTAP TSG101 blk | TSHR antagonist | PLK1 PBD inh | uPA generation
COC(=O)c1cc(-c2ccc(Cl)cc2)c2c(=O)[nH]c(=O)n(C)c2n1 | 0.9% | nt | nt | nt | nt
O=C(O)COc1ccccc1/C=C1\SC(=S)N(NC(=O)c2ccccc2O)C1=O | -22.5% | 3.5% | -7.8 | -24.2% | -1.9%
CS(=O)(=O)N(CC(=O)N1CCN(c2ccccc2)CC1)C1CCCCC1 | ? | -2.9% | 4.0 | 26.7µM* | -0.5%
CC(C)n1cc(CN2CCC(C(=O)Nc3cccc(-c4cccc(Cl)c4)c3)CC2)cn1 | 6.8% | -0.4% | 7.4 | -5.4% | ?
COC(=O)[C@H](CC(C)C)NC(=O)Cn1cnc(C(=O)Nc2ccc(C)c(C)c2)n1 | -0.4% | -1.9% | 16.7 | -2.5% | ?
CC(=O)N(c1cccc(C)c1)C1SC(=O)N(c2ccccc2)C1=O (centres undefined) | 11.1% | -2.2% | -3.8 | 23.8µM* | -5.5%
Cc1ccc(NC(=O)c2cc3c([nH]c2=O)CC(C)(C)CC3=O)c(C)c1 | -11.2% | nt | nt | nt | nt
CCCCCCCCCCOC(=O)C[N+](C)(C)C/C=C(/C)Cl | -25.0% | -8.9% | -3.0 | 29.9µM* | ?
COc1ccc(NS(=O)(=O)c2ccc(N3CCCC3)c(NC(=S)Nc3cccc(C)c3C)c2)cc1 | ? | -2.4% | 5.9 | 3.77µM* | 13.5%
CC12CCCC(O)(C1)C1CC(C)(C)C1CC2 (centres undefined) | -2.6% | nt | nt | nt | nt
O=C(O)c1nn(-c2ccccc2)ccc1=O | -11.7% | -5.7% | 2.7 | 11.9µM* | -6.6%
CCOc1ccccc1CNC(=O)c1nc(-c2ccc(Cl)cc2)n2c1CCCCC2 | -9.9% | nt | nt | nt | nt
N#Cc1c(-c2ccc(C(F)(F)F)cc2)cc(-c2ccccc2)[nH]c1=S | -15.9% | 1.6% | 2.4 | 23.8µM* | -1.9%
O=C(Nc1cc(-c2nc3ncccc3o2)ccc1Cl)c1ccc2c(c1)OCO2 | -21.5% | -1.5% | 3.4 | -6.1% | 6.5%
Cc1cc(C(=O)Nc2sc3c(c2C#N)CCC(C)C3)no1 (centres undefined) | -12.3% | -4.2% | -4.5 | -20.8% | nt
CNC(=O)C1CCN(C(=O)N2CC(C)Oc3ccc(Cl)cc32)CC1 (centres undefined) | 23.4% | nt | nt | nt | nt
Cn1nccc1-c1ccc(C(=O)NCc2ccc(Cl)cc2)c2occc12 | nt | nt | nt | 8.2% | nt
CCN(CC)CCNC(=O)c1c2c(nc3ccccc13)C(=O)N(C1CCCCC1)C2 | 6.5% | nt | nt | nt | nt
Cc1onc(C(=O)Nc2ccccc2C(F)(F)F)c1[N+](=O)[O-] | -17.9% | -3.0% | 17.5 | -10.5% | -28.7%
Cc1ccc(CN(C(=O)c2ccc(Cl)c([N+](=O)[O-])c2)C2CCS(=O)(=O)C2)o1 (centres undefined) | -25.8% | -2.5% | -36.0 | 23.8µM* | 2.3%
COc1ccc2c(C)c(CCC(=O)NCCc3ccc(OC)c(OC)c3)c(=O)oc2c1 | 5.5% | nt | nt | nt | nt
CC(=O)Nc1ccc(S(=O)(=O)NCC(CCC(=O)O)C(F)(F)F)cc1 (centres undefined) | ? | -1.8% | -2.5 | 13.4µM* | 2.0%
CC1CN(C(=O)c2cc3cc(Cl)cc(Cl)c3oc2=O)CC(C)O1 (centres undefined) | 2.4% | -4.4% | 5.3 | 21.2µM* | -5.4%
CC(C)c1ccc(NS(=O)(=O)c2ccc3nc(-c4ccccc4)[nH]c3c2)cc1 | 4.4% | nt | nt | nt | nt
COc1c(C2=CC(=O)N(C)C2=O)c2c(n1C)C(=O)c1ccccc1C2=O | 12.6µM* | nt | nt | nt | nt
CSc1ncc(C(=O)NCc2ccccc2)c(-c2ccccc2)n1 | -2.0% | nt | nt | nt | nt
NC(=O)NC(=O)COC(=O)c1sc2ccccc2c1Cl | ? | -2.4% | -0.5 | 13.4µM* | 2.5%
C=CS(=O)(=O)N(Cc1ccc(Cl)c(Cl)c1)C[C@@H](O)CO | ? | -6.2% | -8.7 | -8.6% | 3.55µM*
